# Results reported in the supplement of paper PMC8183993.
# Several values for one entry are separate records, joined by “and”; a condition that tells them apart may be missing. Identical values can stand only once. Counter-ions that a name gives are not always drawn. ± gives the standard deviation of the averaged measurements. The full ranking holds about 3,100 compounds; the median of “mean cytoplasmic OPP incorporation (global translation) relative to DMSO” is about 100, and the lowest 2% start at about 56. Shown is part of a subset that was picked to be rich in the lowest values.
# Tested on: U2OS
# Assay: mean cytoplasmic OPP incorporation (global translation) relative to DMSO (% of DMSO); higher = more protein synthesis
# Conditions: 10 µM; 24 h
# Method: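 Primary image-based screen in U2OS cells: compounds at 10 uM for 24 h, then a 1 h o-propargyl-puromycin (OPP) pulse, click labelling, and high-throughput microscopy. Mean cytoplasmic OPP intensity and nuclei count were normalised to DMSO wells within each plate (DMSO = 100) and averaged over triplicate plates.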
row,Compound,mean cytoplasmic OPP incorporation
1,CNC(=O)c1ccccc1Nc1nc(Nc2ccc(N3CCOCC3)cc2OC)ncc1Cl,90.7 ± 4.2
2,CCOc1cc(N2CCC(O)CC2)ccc1Nc1ncc2c(n1)N(C)c1ccccc1C(=O)N2C,110
3,COc1cc(N2CCC(N)CC2)ccc1Nc1ncc(Cl)c(-c2c[nH]c3ccccc23)n1,36.5
4,"O=C(/C=C/c1ccc(CN(CCO)CCc2c[nH]c3ccccc23)cc1)NO [LAQ824 (NVP-LAQ824, Dacinostat)]",47.7
5,OCc1c[nH]c2ccccc12 [Indole-3-carbinol],113
6,c1ccc2c(Cc3c[nH]c4ccccc34)c[nH]c2c1 [Diindolylmethane],93.7
7,CC(C)C[C@H](NC(=O)N[C@H](C(=O)N[C@@H](CCC(N)=O)C(=O)N[C@@H](C)C=O)[C@@H]1CCNC(=N)N1)C(=O)O [Elastatinal],98.9
8,COc1cc(OC)c(C(=O)CCCCN2CCC3(CC2)NC(=O)NC3=O)cc1NS(=O)(=O)c1ccc(C(F)(F)F)cc1,129
9,CC1(C)CCC2=C(O1)c1ccccc1C(=O)C2=O,110
10,CC1=CC(=O)c2ccccc2C1=O [Menadione],95.2
11,CC1(C)C(=O)NC2=C1C(=O)C(=O)c1ccccc12,59.6 and 42.6
12,c1cc2c(cc1C1CCCCC1)c1c3n2CCNC3CCC1 (centres undefined) [Tetrindole mesylate],129
13,C=C(C)[C@@H](CC=C(C)C)C[C@@]12C[C@@H](CC=C(C)C)C(C)(C)[C@@](CC=C(C)C)(C(=O)C(C(=O)c3ccc(O)c(O)c3)=C1O)C2=O [Garcinol],100
14,C[C@@H](NCc1cc(Br)cc2[nH]c(=O)c(=O)[nH]c12)P(=O)(O)O,96.4
15,Cc1ccc(C(=O)Nc2ccc(CN3CCN(C)CC3)c(C(F)(F)F)c2)cc1C#Cc1cnc2[nH]ncc2c1 [GZD824 Dimesylate],37.4
16,Cc1ccc(NC(=O)c2ccc(CN3CC[C@H](N(C)C)C3)c(C(F)(F)F)c2)cc1Nc1nccc(-c2cncnc2)n1 [Bafetinib (INNO-406)],118
17,Cc1ccc(C(=O)Nc2ccc(CN3CCN(C)CC3)c(C(F)(F)F)c2)cc1C#Cc1cnc2cccnn12,32.7
18,Cc1ccc(C(=O)Nc2cccc(C(F)(F)F)c2)cc1Nc1nc(-c2cccnc2)nc2c1cnn2C,145
19,O=C(Cc1ccccc1)Nc1cccc(C(=O)Nc2ccccc2C(=O)O)c1,106
20,"S=c1ccss1 [1,2-Dithiole-3-thione]",115
21,CC[C@H](C)[C@H](N)C(=O)N1CCSC1 [P32/98 hemifumarate salt],107

row,Compound,mean cytoplasmic OPP incorporation
1,NC(=O)c1ccncc1 [Isonicotinamide],109
2,C=CC(=O)c1ccc2ccccc2c1,100
3,O=C(/C=C/c1ccc2ccccc2n1)c1ccncc1,26.3
4,COc1cc2c(NC3CCN(C)CC3)nc(N3CCCN(C)CC3)nc2cc1OCCCN(C)C,112
5,CCn1nnc2c(N3CCOCC3)nc(-c3ccc(NC(=O)Nc4ccc(C(=O)N5CCN(C)CC5)cc4)cc3)nc21,67.6
6,Cc1c(C(=O)NC2CCCCC2)sc2nc3ccc(N)cc3n12,106
7,NC(=O)Nc1sc(-c2ccc(F)cc2)cc1C(N)=O,76.5 ± 9.7
8,NC(=O)Nc1cc(-c2cccc(F)c2)sc1C(=O)N[C@H]1CCCNC1,25.1
9,C[C@H]1O[C@@H](O[C@H]2[C@@H](O)C[C@H](O[C@H]3[C@@H](O)C[C@H](O[C@H]4CC[C@@]5(C)[C@H](CC[C@@H]6[C@@H]5C[C@@H](O)[C@]5(C)[C@@H](C7=CC(=O)OC7)CC[C@]65O)C4)O[C@@H]3C)O[C@@H]2C)C[C@H](O)[C@@H]1O [Digoxin],19
10,Oc1ccc(-c2nc3cc(O)cc(Br)c3o2)cc1,89.5
11,O=C[C@@H]1CCCN1C(=O)[C@@H]1CCCN1C(=O)OCc1ccccc1 [Z-Prolyl-prolinal],98
12,N#C/C(=C\c1ccc(O)c(O)c1)C(=O)NCCCCc1ccccc1,87.8
13,CCCCC[C@H](O)CC(=O)CCc1ccc(O)c(OC)c1 [Gingerol],102
14,NC(C(=O)O)c1cc(O)cc(O)c1 (racemic),107
15,"N[C@@H](Cc1cc(I)c(O)c(I)c1)C(=O)O [3,5-Diiodo-L-tyrosine]",100
16,CS(=O)(=O)Nc1ccc([N+](=O)[O-])cc1Oc1ccccc1 [Nimesulide],97.3 ± 5.5
17,O=C1Nc2ccc([N+](=O)[O-])cc2C1=O [5-Nitroisatin],104
18,O=[N+]([O-])c1ccc2c(c1)S(=O)(=O)C=C2 [Stattic],48.5
19,O=C(O)c1ccc(-c2ccc3cc(O)c(C45CC6CC(CC(C6)C4)C5)cc3c2)cc1,98.8
20,Cc1ccc(C(=O)c2cc(/C=C/C(=O)NO)n(C)c2)cc1,99.3
21,C1CCC(C(CC2CCCCN2)C2CCCCC2)CC1 (centres undefined) [Perhexiline maleate],53

row,Compound,mean cytoplasmic OPP incorporation
1,CNC(C)C1CCC(N)C(OC2C(N)CC(N)C(OC3OCC(C)(O)C(NC)C3O)C2O)O1 (centres undefined) [Gentamycin sulfate (Gentacycol)],107
2,NCC1CCN(c2nccc(-c3ccc4ccccc4c3)n2)CC1,88.3
3,C[C@H]1CC[C@@]2(OC1)O[C@H]1C[C@H]3[C@@H]4CC[C@@H]5C[C@@H](O[C@@H]6O[C@H](CO)[C@H](O)[C@H](O)[C@H]6O[C@@H]6O[C@H](CO)[C@@H](O)[C@H](O)[C@H]6O)CC[C@]5(C)[C@H]4CC[C@]3(C)[C@H]1[C@@H]2C [Timosaponin A-III],111
4,C=CC(=O)Nc1cccc(Sc2nc(Nc3ccc(N4CCN(C)CC4)cc3)ncc2Cl)c1,57.4
5,CNC(=O)c1nn(C)c2c1C(C)(C)Cc1cnc(Nc3ccc(N4CCN(C)CC4)cc3)nc1-2,89.3 and 44.9
6,C=CC(=O)Nc1cccc(Oc2nc(Nc3ccc(N4CCN(C)CC4)cc3)ncc2Cl)c1,64.9
7,O=C(NC[C@H](O)CN1CCc2ccccc2C1)c1ccnc(NC2CCC2)c1,107
8,NCCCCCCCCCCNS(=O)(=O)c1cccc2c(Cl)cccc12 [A-7 hydrochloride],115
9,CC(C)c1ccc(Cn2ccc3c4c(N)nc(NC5CC5)nc4ccc32)cc1,40.1
10,O=C(NCCN1CCCCC1)c1ccc(I)cc1 [N-[2-(Piperidinylamino)ethyl]-4-iodobenzamide],100
11,CC(C)n1nc(-c2ccc3oc(N)nc3c2)c2c(N)ncnc21,53.5 ± 16
12,Cc1ccccc1-n1c(Cn2nc(-c3cccc(O)c3)c3c(N)ncnc32)nc2cccc(C)c2c1=O,102
13,C[C@H](Cn1cnc2c(N)ncnc21)OCP(=O)(O)O [Tenofovir (Viread)],99.5
14,CC(C)(C)n1nc(-c2cccc3ccccc23)c2c(N)ncnc21 [1-Naphthyl PP1],93
15,CC(C)n1nc(-c2cc3cc(O)ccc3[nH]2)c2c(N)ncnc21 [Torkinib (PP242)],52.5
16,CCO/C(O)=C1\C(C)=NC(c2ccccc2)=C(C(=O)OCc2ccc([N+](=O)[O-])cc2)C1C#Cc1ccccc1 (centres undefined),108
17,CC1=C(/C=C/C(C)=C\C=C\C(C)=C\C(=O)O)C(C)(C)CCC1 [9-cis Retinoic acid],96.4
18,"Nc1ccc(CC(CC(=O)O)C(=O)O)cc1 [4-Amino-D, L-benzylsuccinic acid]",104
19,CC(C)[C@@H](O)CC[C@@H](C)[C@H]1CC[C@H]2[C@@H]3CC=C4C[C@@H](O)CC[C@]4(C)[C@H]3CC[C@]12C [24(S)-Hydroxycholesterol],104
20,Cc1ccc2nc(NCCN)c3ncc(C)n3c2c1,56.1
21,Cc1ncc(-c2ccnc(Nc3ccc(S(C)(=O)=O)cc3)n2)n1C(C)C,55.9

row,Compound,mean cytoplasmic OPP incorporation
1,Cc1ccnc(NS(=O)(=O)c2ccc(NC(=O)Nc3ccc(S(=O)(=O)Nc4nccc(C)n4)cc3)cc2)n1,96.2
2,Cc1nc(N)sc1-c1ccnc(Nc2ccc(N3CCOCC3)cc2)n1,93.4
3,"C[C@]12CC[C@@H](O)C[C@@H]1CC[C@@H]1[C@@H]2CC[C@]2(C)C=CC[C@@H]12 [3a, 5a-Androstenol]",97.3
4,Cn1cc(C2=C(c3ccc(Cl)cc3Cl)C(=O)NC2=O)c2ccccc21,104 and 106
5,CN(C)CCCn1cc(C2=C(c3c[nH]c4ccccc34)C(=O)NC2=O)c2ccccc21,90.7 and 79.3
6,Cn1cc(C2=C(c3cn(CCCSC(=N)N)c4ccccc34)C(=O)NC2=O)c2ccccc21 [Ro 31-8220 mesylate],62.4
7,Cn1cc(C2=C(c3cn(CCCSC(=N)N)c4ccccc34)C(=O)NC2=O)c2ccccc21 [Ro 31-8220 Mesylate],30.3
8,CC(=O)C1=C(O)C=C2Oc3c(C(C)=O)c(O)c(C)c(O)c3[C@]2(C)C1=O [Usnic acid],101
9,CC(=Nc1ccccc1N)c1c(C)cc(=O)n(O)c1O,95.7
10,COc1cccc(-c2cc(NCc3ccc4c(c3)OCO4)nc(N)n2)c1,92.3
11,CNCCN1CCC(OCc2ccccc2)CC1,111
12,O=C(CCCCCCC(=O)Nc1ccccc1)NO [Vorinostat],41.9
13,Nc1ccccc1NC(=O)CCCCCCC(=O)Nc1ccccc1,92.9
14,O=C(CCCCCCC(=O)Nc1cccnc1)NO [Pyroxamide],65.9
15,CSCCC(C=O)NC(=O)C(CC(C)C)NC(=O)[C@H](CC(C)C)NC(C)=O (some centres undefined) [Calpain Inhibitor II (ALLM)],109
16,COC1CCC(C(=O)c2ccc3nc4c(cc3c2)CCCO4)CC1 (centres undefined),98.8
17,C=CC(=O)N1CCC[C@@H](n2nc(-c3ccc(Oc4ccccc4)cc3)c3c(N)ncnc32)C1,105 ± 2.3
18,Nc1ncnc2c1c(-c1cnc3[nH]ccc3c1)nn2C1CCCC1,44.2
19,N#CC[C@H](C1CCCC1)n1cc(-c2ncnc3[nH]ccc23)cn1,83.53 ± 0.64
20,COc1cccc(/C=N/N=C/c2cccc(OC)c2)c1,99.7
21,CC1=C(/C=C/C(C)=C/C=C/C(C)=C\CO)C(C)(C)CCC1 [13-cis-Retinol],90.9
